About 79,000 compounds went through this panel and 15% of them were active in at least one assay; those are over-represented in the sample as a whole. Active and inactive are the calls of the source. No stated cut-off is given here; in the data, active means growth inhibition above about 70%; inactive means the rest.

The first experiment is described as follows: NCI Yeast Anticancer Drug Screen. Data for the sgs1 mgt1 strain (AID 161).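 Further: 0% = growth of cultures given vehicle only.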 The settings on record: S. cerevisiae sgs1 mgt1 strain, at 50.0 µM, active compounds read high. Put shortly: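 Yeast cells carrying a defined DNA-repair defect were exposed to test compounds. Growth inhibition was measured relative to vehicle-treated controls.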
With `CCOC(=O)Cn1c(=O)c2nc(SC)sc2n(-c2ccccc2)c1=O`, the growth inhibition is -37.1% (inactive).
Same read-out and setting: as for `Nc1c(I)cc([N+](=O)[O-])cc1I`, the figure is 18% (inactive); as for `COc1ccc(-c2nc3ccccc3[nH]2)cc1`, 1.7% (inactive); as for `O=C(Nc1ccc(S(=O)(=O)/N=c2\ncccn2C(=O)C(C(F)(F)F)C(F)(F)F)cc1)C(C(F)(F)F)C(F)(F)F`, -0.65% (inactive).
For `CCOC(=O)C1=CNC(C(=O)OCC)C1c1cccn1-c1ccc(Cl)cc1[N+](=O)[O-]` (stereo not given), the growth inhibition was 10.8% (inactive).
For the compound `COC(=O)CC(c1ccc2c(c1)OCO2)N1CCOCC1` (stereo not given), the growth inhibition was 19.5% (inactive).
Take `CC1=C2CCCCC2(C)C=C(C(=O)O)C1=O` (stereo not given): the growth inhibition was 18.8% (inactive).
Consider `CC(=O)c1cc2c(cc1C)C(C)(C)CCC2`, for which the growth inhibition was 3.1% (inactive).
For `O=C(Nc1ccc(Cl)cc1)Nc1nnc2nc(CC(=O)c3ccccc3)c(=O)[nH]n12`, the growth inhibition is 11.9% (inactive).
On to `O=C(OC1(c2ccccc2)OC(=O)c2ccccc21)c1ccccc1C(=O)c1ccccc1` (stereo not given), for which the growth inhibition is -12.1% (inactive).
For the compound `CCCCCCC(=O)/C=C/c1ccccc1OCOC`, the growth inhibition was 4.6% (inactive).
Same read-out and setting: then `CSC1(SC2=NCCN2)SC2(NCCN2)S1`, with -41.6% (inactive); and `O=C1OC(c2ccccc2)=CC1(Cc1ccccc1)Cc1ccccc1`, with 4.35% (inactive).
Take `O=S(=O)(Nc1ccccc1C(O)c1ccccc1)c1ccccc1` (stereo not given): the growth inhibition is 12.3% (inactive).
For `O=C(Nc1ccccc1Cl)c1ccc(F)cc1`, the growth inhibition was 15% (inactive).
Consider `S=C(NC1CCCCC1)N1CCC(CCCC2CCN(C(=S)NC3CCCCC3)CC2)CC1`, for which the growth inhibition is -44.5% (inactive).
`O=C(O)c1c[nH]c2cc(O)ccc2c1=O`: the growth inhibition is -4.75% (inactive).
As for `c1ccc2nc(N3CCCC3)c(N3CCCC3)nc2c1`, the growth inhibition was -10.7% (inactive).
Regarding `O=C(NN1C(=O)C(Cl)C1c1cccc([N+](=O)[O-])c1)c1ccccc1O` (stereo not given), the growth inhibition was -37.5% (inactive).
On the same count and under the same terms, as for `CCc1cc2c(c3c1CCC3=O)CC1(Cc3ccc(C)cc3C1)C2` (stereo not given), the figure is -32.5% (inactive).
As to `CC(=O)N(/C=C\C1=[N+](C)CCS1)c1ccccc1`, the growth inhibition was 20.4% (inactive).
On the same count and under the same terms, as for `O=C1C2CN(Cc3ccccc3)CC2C(=O)N1c1ccccc1` (stereo not given), the figure is 9.25% (inactive); as for `CC1(C)C[C@H](OC2CCCCO2)[C@H]2O[C@@]2(C)C1` (stereo not given in full), -29.8% (inactive).
As to `CC(=O)C1CCCCCCC1=O` (stereo not given), the growth inhibition is 4.9% (inactive).
Still for that read-out and setting: then `CC(C)(C)C1=CC(=N/N=c2\scc(-c3ccccc3)n2Cc2ccccc2)C=C(C(C)(C)C)C1=O`, with -5.35% (inactive); and `Cc1ccc(Cl)cc1NC(=O)C(C)Oc1ccccc1` (stereo not given), with -2% (inactive); and `CCOC(=O)c1cnc2cc3c(cc2c1Nc1ccc2c(c1)OCO2)OCO3`, with 6.85% (inactive).
Still for that read-out and setting: as for `Cc1ccc(S(=O)(=O)N(CCCc2c(Cl)nc(N)nc2Cc2ccccc2)c2ccccc2)cc1`, the figure is -17.2% (inactive); as for `CC1CS(=O)(=O)CC(C)S1(=O)=O` (stereo not given), -5.95% (inactive); as for `c1ccc2cc3c(cc2c1)OP1(=NP2(=NP4(=N1)Oc1cc5ccccc5cc1O4)Oc1cc4ccccc4cc1O2)O3`, 33.6% (inactive).
Still for that read-out and setting: as for `COc1ccc2c(c1)OC(C)(C)C(c1ccccc1)=C2c1ccc(OCCN2CCCC2)cc1`, the figure is 99.9% (active); as for `Cc1ccc2nc(C(O)C(O)C(O)CO)[nH]c2c1` (stereo not given), 10.7% (inactive).
As to `COc1cccc(NC(=O)CSc2nnc(-c3ccc(NC(C)=O)cc3)o2)c1`, the growth inhibition was -15.3% (inactive).
Turning to `COC(=O)C1=C(NC(=O)Nc2ccc([N+](=O)[O-])cc2)OC(C)(C)C1c1ccc(Cl)cc1` (stereo not given), the growth inhibition was 6.45% (inactive).
For `CCOP(=Nc1ccccc1)(OCC)OCC`, the growth inhibition is -3.9% (inactive).
Turning to `Nc1c(S(=O)(=O)O)cc(S(=O)(=O)O)c2ccc(N=Nc3ccccc3)c(O)c12`, the growth inhibition was -10.8% (inactive).
For the compound `O=S1OCC#CCOS(=O)OCC#CCO1` (stereo not given), the growth inhibition is -7.5% (inactive).
On the same count and under the same terms, then `S=c1cc(Cc2ccccc2)[nH]c(=S)[nH]1`, with -6.15% (inactive).
As for `CCOC1CCC(C(C)=O)C(C#N)(C#N)C1(C#N)C#N` (stereo not given), the growth inhibition was -21.6% (inactive).
Turning to `C1C2CC3(CO3)C1C1OC21` (stereo not given), the growth inhibition is -26.1% (inactive).

The nature of a further experiment: NCI Yeast Anticancer Drug Screen. Data for the cln2 rad14 strain (AID 165).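 Further: 0% = growth equal to vehicle treated cultures.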 The note with it: S. cerevisiae cln2 rad14 strain, at 50.0 µM, active compounds read high. Put shortly:
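Yeast carrying cln2 and rad14 alterations (cell cycle control and DNA damage repair) were exposed to compounds. Growth inhibition was measured against vehicle-treated controls.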
Take `CCOC(=O)Cn1c(=O)c2nc(SC)sc2n(-c2ccccc2)c1=O`: the growth inhibition is 6.9% (inactive).
In the case of `Nc1c(I)cc([N+](=O)[O-])cc1I`, the growth inhibition was -16.4% (inactive).
In the case of `COc1ccc(-c2nc3ccccc3[nH]2)cc1`, the growth inhibition is -4% (inactive).
Consider `O=C(Nc1ccc(S(=O)(=O)/N=c2\ncccn2C(=O)C(C(F)(F)F)C(F)(F)F)cc1)C(C(F)(F)F)C(F)(F)F`, for which the growth inhibition was 22.2% (inactive).
As for `CCOC(=O)C1=CNC(C(=O)OCC)C1c1cccn1-c1ccc(Cl)cc1[N+](=O)[O-]` (stereo not given), the growth inhibition was 29% (inactive).
As for `COC(=O)CC(c1ccc2c(c1)OCO2)N1CCOCC1` (stereo not given), the growth inhibition was -6.1% (inactive).
For the compound `CC1=C2CCCCC2(C)C=C(C(=O)O)C1=O` (stereo not given), the growth inhibition was 34.6% (inactive).
Turning to `CC(=O)c1cc2c(cc1C)C(C)(C)CCC2`, the growth inhibition was -47.7% (inactive).
The same measure, in the same setting: as for `O=C(Nc1ccc(Cl)cc1)Nc1nnc2nc(CC(=O)c3ccccc3)c(=O)[nH]n12`, the figure is -19% (inactive).
On to `O=C(OC1(c2ccccc2)OC(=O)c2ccccc21)c1ccccc1C(=O)c1ccccc1` (stereo not given), for which the growth inhibition was 3.45% (inactive).
For the compound `CCCCCCC(=O)/C=C/c1ccccc1OCOC`, the growth inhibition is -13.7% (inactive).
As for `CSC1(SC2=NCCN2)SC2(NCCN2)S1`, the growth inhibition is -24.1% (inactive).
For `O=C1OC(c2ccccc2)=CC1(Cc1ccccc1)Cc1ccccc1`, the growth inhibition was -35.2% (inactive).
Turning to `O=S(=O)(Nc1ccccc1C(O)c1ccccc1)c1ccccc1` (stereo not given), the growth inhibition was -27% (inactive).
For the compound `O=C(Nc1ccccc1Cl)c1ccc(F)cc1`, the growth inhibition was 7.4% (inactive).
As for `S=C(NC1CCCCC1)N1CCC(CCCC2CCN(C(=S)NC3CCCCC3)CC2)CC1`, the growth inhibition was -1.05% (inactive).
The same measure, in the same setting: as for `O=C(O)c1c[nH]c2cc(O)ccc2c1=O`, the figure is -6.5% (inactive).
With `c1ccc2nc(N3CCCC3)c(N3CCCC3)nc2c1`, the growth inhibition is -21.4% (inactive).
On the same count and under the same terms, then `O=C(NN1C(=O)C(Cl)C1c1cccc([N+](=O)[O-])c1)c1ccccc1O` (stereo not given), with 1.1% (inactive); and `CCc1cc2c(c3c1CCC3=O)CC1(Cc3ccc(C)cc3C1)C2` (stereo not given), with -21.6% (inactive).
For `CC(=O)N(/C=C\C1=[N+](C)CCS1)c1ccccc1`, the growth inhibition was 18.9% (inactive).
Consider `O=C1C2CN(Cc3ccccc3)CC2C(=O)N1c1ccccc1` (stereo not given), for which the growth inhibition was -51.8% (inactive).
Take `CC1(C)C[C@H](OC2CCCCO2)[C@H]2O[C@@]2(C)C1` (stereo not given in full): the growth inhibition was 1.1% (inactive).
Regarding `CC(=O)C1CCCCCCC1=O` (stereo not given), the growth inhibition was -15.8% (inactive).
For the compound `CC(C)(C)C1=CC(=N/N=c2\scc(-c3ccccc3)n2Cc2ccccc2)C=C(C(C)(C)C)C1=O`, the growth inhibition is -29.5% (inactive).
Take `Cc1ccc(Cl)cc1NC(=O)C(C)Oc1ccccc1` (stereo not given): the growth inhibition was -4.75% (inactive).
For the compound `CCOC(=O)c1cnc2cc3c(cc2c1Nc1ccc2c(c1)OCO2)OCO3`, the growth inhibition is 3.6% (inactive).
For `Cc1ccc(S(=O)(=O)N(CCCc2c(Cl)nc(N)nc2Cc2ccccc2)c2ccccc2)cc1`, the growth inhibition is -73.8% (inactive).
As to `CC1CS(=O)(=O)CC(C)S1(=O)=O` (stereo not given), the growth inhibition is -4.3% (inactive).
With `c1ccc2cc3c(cc2c1)OP1(=NP2(=NP4(=N1)Oc1cc5ccccc5cc1O4)Oc1cc4ccccc4cc1O2)O3`, the growth inhibition is 18.8% (inactive).
With `COc1ccc2c(c1)OC(C)(C)C(c1ccccc1)=C2c1ccc(OCCN2CCCC2)cc1`, the growth inhibition was 99.3% (active).
As to `Cc1ccc2nc(C(O)C(O)C(O)CO)[nH]c2c1` (stereo not given), the growth inhibition was -11.6% (inactive).
With `COc1cccc(NC(=O)CSc2nnc(-c3ccc(NC(C)=O)cc3)o2)c1`, the growth inhibition was 6.15% (inactive).
As for `COC(=O)C1=C(NC(=O)Nc2ccc([N+](=O)[O-])cc2)OC(C)(C)C1c1ccc(Cl)cc1` (stereo not given), the growth inhibition was -6.1% (inactive).
With `CCOP(=Nc1ccccc1)(OCC)OCC`, the growth inhibition was -5% (inactive).
Same read-out and setting: then `Nc1c(S(=O)(=O)O)cc(S(=O)(=O)O)c2ccc(N=Nc3ccccc3)c(O)c12`, with -3.05% (inactive); and `O=S1OCC#CCOS(=O)OCC#CCO1` (stereo not given), with -6.2% (inactive); and `S=c1cc(Cc2ccccc2)[nH]c(=S)[nH]1`, with -7.75% (inactive).
Turning to `CCOC1CCC(C(C)=O)C(C#N)(C#N)C1(C#N)C#N` (stereo not given), the growth inhibition is -7.35% (inactive).
Consider `C1C2CC3(CO3)C1C1OC21` (stereo not given), for which the growth inhibition is 3.85% (inactive).

Values taken from PubChem BioAssay (NCI).
